In PubChem BioAssay (NCI):
The panel holds about 79,000 compounds, 15% with a hit somewhere; the sample as a whole holds those more often. Cut-off read from the data, not from the text of the source: active = growth inhibition above about 70%; inactive = the rest.

Legend:
[1] = NCI Yeast Anticancer Drug Screen. Data for the rad50 strain (AID 155);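 note: 0% = growth of vehicle-only cultures of the same strain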; conditions: S. cerevisiae rad50 strain growth inhibition; at 50.0 µM; active compounds read high
Summary of the method: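 Readout: growth inhibition relative to vehicle-treated cultures. Compound exposure was carried out in a genetically defined yeast strain deficient in DNA damage repair.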

[2] = NCI Yeast Anticancer Drug Screen. Data for the mec2-1 strain (AID 157); conditions: S. cerevisiae mec2-1 strain, at 50.0 µM, active compounds read high
Summary of the method: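 Cells of the genetically defined mec2-1 yeast strain are incubated with test compound. Inhibition of growth is calculated against vehicle-treated controls.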

[3] = NCI Yeast Anticancer Drug Screen. Data for the sgs1 mgt1 strain (AID 161);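 note: 0% = growth of cultures given vehicle only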; conditions: S. cerevisiae sgs1 mgt1 strain, at 50.0 µM, active compounds read high
Summary of the method: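 Inhibition of yeast growth, normalised to vehicle-treated controls, is reported for a strain bearing genetic alterations in DNA damage repair.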

[4] = NCI Yeast Anticancer Drug Screen. Data for the cln2 rad14 strain (AID 165);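 note: 0% = growth equal to vehicle treated cultures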; conditions: S. cerevisiae cln2 rad14 strain, at 50.0 µM, active compounds read high
Summary of the method: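 The screen exposed genetically defined yeast (cln2 rad14) to test compounds and scored growth inhibition relative to vehicle-treated controls.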

[5] = NCI Yeast Anticancer Drug Screen. Data for the bub3 strain (AID 167); conditions: S. cerevisiae bub3 mutant strain, at 50.0 µM, active compounds read high
Summary of the method: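 Readout: yeast growth inhibition, expressed relative to vehicle-only wells. The test organism is a mutant strain from a panel with lesions in DNA repair or checkpoint genes.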

[6] = NCI Yeast Anticancer Drug Screen. Data for the mlh1 rad18 strain (AID 175); conditions: S. cerevisiae mlh1 rad18 strain growth inhibition; at 50.0 µM; active compounds read high
Summary of the method: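 Compound-treated yeast growth, normalised to vehicle controls. Strain bears defined DNA repair mutations.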

Measured: growth inhibition

Nc1ccc(C(=O)Nc2ccc(NC(=O)c3ccco3)c(O)c2)cc1
inactive: [1] 2.5% | [2] -11.3% | [3] 31.6% | [4] 13.4% | [5] 20.7% | [6] 10.1%

NC(=O)C1=Cc2cccn2-c2ccccc2S1
inactive: [1] 3.45% | [2] -2.1% | [3] -2.75% | [4] -16.6% | [5] 2.1% | [6] 0.8%

COC(=O)/C=C(\S/C=C(/c1ccccc1)N1CCn2c(C(=O)c3ccccc3)c(C(=O)OC)c(C(=O)OC)c21)C(=O)OC
inactive: [1] 27.4% | [2] 32.6% | [3] 43.8% | [4] 11.4% | [5] 54.1% | [6] 15.2%

Cc1cc(=O)[nH]c2c1CCCC2
inactive: [1] -13.7% | [2] 10.8% | [3] 10% | [4] -38.4% | [5] -26.6% | [6] 8.25%

Nc1nc(N)c(N2CCN(Cc3ccccc3)CC2)c(Cl)n1
inactive: [1] 30.1% | [2] 10.8% | [3] 33.1% | [4] 18.9% | [5] 18.3% | [6] 27.4%

Cc1cc2c(c(C(C)(C)C)c1)OC(=O)/C2=C1/C(=O)Oc2c1cc(C)cc2C(C)(C)C
inactive: [1] 8.3% | [2] -8% | [3] -9.25% | [4] 0.85% | [5] 2.3% | [6] -12.8%

CCOC(=O)C1C2CCCC(=O)C21 (configuration not stated)
inactive: [1] 9% | [2] -4.5% | [3] 3.9% | [4] -56.8% | [5] 12.1% | [6] 3.3%

O=C(O)C1CSC2(CCCN(Cc3ccccc3)C2)N1 (configuration not stated)
inactive: [1] -17.7% | [2] -29.4% | [3] -5.85% | [4] -3.7% | [5] -17.1% | [6] 5.2%

CN(CC(=O)NC(=O)c1ccccc1)c1ccccc1
inactive: [1] 4% | [2] -2% | [3] 8.85% | [4] -0.75% | [5] 11% | [6] 3.2%

CNc1c(F)cc(N=Nc2ccccc2)cc1F
inactive: [1] 14.7% | [2] -8.2% | [3] 30% | [4] -20.7% | [5] -4% | [6] 10.1%

CCOC(=O)c1sc(SC)nc1NC(=O)c1ccc(Cl)cc1
inactive: [1] -26.6% | [2] 19.8% | [3] -49.6% | [4] 0.7% | [5] -2.55% | [6] -24.7%

CCN(CC)CCCNc1ncnc2onc(C)c12
inactive: [1] 15.3% | [2] 15.2% | [3] 2.2% | [4] 6.15% | [5] 1.45% | [6] -9.3%

Cc1cc(O)c(Br)cc1C
inactive: [1] 5.35% | [2] -33% | [3] 9.15% | [4] -5.45% | [5] 0.2% | [6] -9.45%

O=NN(CCCl)C(=O)N(C1CCCCC1)C1CCCCC1
inactive: [1] 8.5% | [2] -3.95% | [3] 12.1% | [4] 3.35% | [5] 5% | [6] 27.7%

Cc1cc2ccccc2[nH]1
inactive: [1] 33.9% | [2] -15.3% | [3] -3.65% | [4] 3.1% | [5] 2.75% | [6] 10%

CCOC(=O)/C(C#N)=C(\CC)c1ccccc1
inactive: [1] -8.5% | [2] -8.85% | [3] -3.85% | [4] -0.15% | [5] -8.85% | [6] -21.5%

C/C=C/[C@@]1(OC(=O)c2ccccc2)C[C@@H]2CCCC[C@@H]21
inactive: [1] 35.4% | [2] 11.1% | [3] 37.4% | [4] 23.3% | [5] 12.9% | [6] 31.6%

O=C(NC(Cc1ccccc1)P(=O)(O)c1ccccc1)OCc1ccccc1 (configuration not stated)
inactive: [1] -8.45% | [2] -30.5% | [3] -30.2% | [4] 15.7% | [5] 2.3% | [6] -12%

CC1(C)OC2COC(c3[nH]nc4c(=O)[nH]c(=O)[nH]c34)C2O1 (configuration not stated)
inactive: [1] 1.1% | [2] -5.65% | [3] -26.9% | [4] -20.8% | [5] -64.3% | [6] -5%

C=CCN1COc2c(cc3c4c(cccc24)C(=O)O3)C1
inactive: [1] -0.25% | [2] -4.25% | [3] 10.1% | [4] 8.35% | [5] 6.35% | [6] 8.35%

Cc1nc2cccc([N+](=O)[O-])c2n1CCCN(C)C
inactive: [1] 1.7% | [2] 6.5% | [3] 11.9% | [4] -8.9% | [5] 18.3% | [6] 10.1%

O=C(Nc1ccccc1)c1cc2ccccc2oc1=O
inactive: [1] 6.95% | [2] -2.65% | [3] -4.5% | [4] 4.75% | [5] -13.2% | [6] 9.55%

NC(=O)c1ccc(Cl)cc1C(N)=O
inactive: [1] -6.55% | [2] 17.9% | [3] 7.1% | [4] -24.1% | [5] -0.05% | [6] -2.25%

Cc1nc2ccccc2c(=O)n1NC(=S)Nc1cccc(Cl)c1
inactive: [1] 7.35% | [2] -35.3% | [3] 28.1% | [4] -12.8% | [5] -8.2% | [6] -26.8%

COc1cc2c(cc1OC)C(c1c(Cl)cccc1Cl)=NCC2
inactive: [1] 13.1% | [2] 10% | [3] 41.4% | [4] 4.25% | [5] 42.6% | [6] 12.7%

CCOC(=O)c1ccc(NC=O)cc1
inactive: [1] 4.1% | [2] 7.35% | [3] -8.75% | [4] -12.5% | [5] 1.95% | [6] -24.1%

O=C1CCC(c2n[nH]c(=S)o2)N1 (configuration not stated)
inactive: [1] -2.8% | [2] 22.7% | [3] 9.05% | [4] -6.65% | [5] 13.2% | [6] 4.75%

CCCSc1n[nH]c(=S)c2nc[nH]c12
inactive: [1] -2% | [2] -24.3% | [3] -14.8% | [4] -5.5% | [5] -21.8% | [6] -1.15%

Cc1cc(N=Nc2cc(Br)cc(Br)c2)cc(C)c1N
inactive: [1] 10.8% | [2] 1.3% | [3] 18.1% | [4] -12.2% | [5] 3.55% | [6] 7.65%

O=c1cc(Cl)ncn1C1OC(CO)C(O)C1O (configuration not stated)
inactive: [1] -17% | [2] -21.1% | [3] -27.6% | [4] -14.3% | [5] -27.6% | [6] -25.3%

CCNC(=O)C(C(=O)O)c1ccccc1 (configuration not stated)
inactive: [1] 1.8% | [2] -5.55% | [3] 5.15% | [4] -21.1% | [5] -13.9% | [6] 5.2%

Nc1nc(N)c2c(n1)NCN(OCOc1ccc(Cl)cc1)C2
inactive: [1] -5.05% | [2] -6% | [3] -4.7% | [4] -21.8% | [5] 7.75% | [6] 1.55%

O=C1C(=O)c2ccccc2C(O)=C1CN(CCO)CCO
inactive: [1] 10.8% | [2] 19.8% | [3] 24.2% | [4] -8.25% | [5] 23.4% | [6] 26.2%

COc1ccc(/C=C/Cc2cc3c(cc2OC(C)=O)OCO3)cc1
inactive: [1] 11.8% | [2] 0.4% | [3] 26.1% | [4] -8.4% | [5] 33% | [6] 12.4%

O=C1CN(N2CCOCC2)CC(=O)N2CCCCN12
inactive: [1] 20.9% | [2] 1.25% | [3] 13.9% | [4] 19.9% | [5] 10.4% | [6] 6.25%

CSc1ccc(Nc2ncnc(N)n2)cc1
inactive: [1] 19.9% | [2] 5.6% | [3] 8.6% | [4] -1.4% | [5] 8.8% | [6] 14.6%

COc1c(O)c2ccccc2c2cc(O)ccc12
inactive: [1] 6.8% | [2] 25.1% | [3] 23.6% | [4] -14.2% | [5] 56.4% | [6] 10.2%

COC(=O)CCc1c(C)[nH]c(C(=O)OC(C)(C)C)c1C
inactive: [1] -9.45% | [2] 9.3% | [3] -10.9% | [4] 14.9% | [5] -4.05% | [6] -3.05%

COC(=O)C1CCC[P+]1(C)C (configuration not stated)
inactive: [1] 47.1% | [2] 41.7% | [3] 45.8% | [4] 13.8% | [5] 56.5% | [6] 38.5%

NC(CCCNc1nc(O)c(-c2ccccc2)c(=O)[nH]1)C(=O)O (configuration not stated)
inactive: [1] -12.9% | [2] -24.4% | [3] -10.7% | [4] -44% | [5] -10.3% | [6] -3.55%

O=[N+]([O-])c1cc(N(c2ccccc2)c2ccccc2)cc([N+](=O)[O-])c1
inactive: [1] 2.05% | [2] -12.4% | [3] -30.4% | [4] 9.95% | [5] -2.8% | [6] -22.6%

CCCN(CCC)CCc1cc(C(C)=O)n(S(=O)(=O)c2ccc(C)cc2)c1
inactive: [1] -10.2% | [2] -17.8% | [3] 0.3% | [4] 19.6% | [5] -7.35% | [6] 21.4%
